The nature of experiment [1]: qHTS assay for small molecules that induce genotoxicity in human embryonic kidney cells expressing luciferase-tagged ATAD5 (AID 651632). Also: nearly all actives have a fitted effect of over 15% in size. In short, it runs like this: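 Cells were seeded at 2,000 per well, dosed with compound, and incubated 16 hr at 37C in 5% CO2. Luciferase activity was then quantified after a 30 min room-temperature incubation with Amplite.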
On the technique in general: Quantitative high-throughput screening tests each substance at several concentrations.

Experiment [2] in a line: qHTS assay for small molecule agonists of the p53 signaling pathway - cell viability (AID 651633; calls by dose curve; also: nearly all actives have a fitted effect of over 30% in size; also: potency is read from the fitted curve at half-maximal effect). Put shortly:
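p53RE-bla cells, seeded at 4,000 per well and rested 5 h at 37 C/5% CO2, received compounds in DMSO for 16 h at 37 C. CellTiter-Glo was then added, and luminescence was read after 30 min at room temperature to gauge cytotoxicity.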

Experiment [3] can be described thus: qHTS assay for small molecules that induce genotoxicity in human embryonic kidney cells expressing luciferase-tagged ATAD5 - cell viability (AID 651634; calls by dose curve; also: nearly all actives have a fitted effect of over 25% in size; also: potency is read from the fitted curve at half-maximal effect). In short, it runs like this:
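Cells (HEK293T, luciferase-tagged ATAD5) are seeded at 2,000 per well, dosed with compound or DMSO vehicle, and incubated 15.5 hr at 37C and 5% CO2. CellTiter-Fluor is added for 30 min before fluorescence is measured.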

Experiment [4] in a line: qHTS assay for small molecule disruptors of the mitochondrial membrane potential (AID 720635). Also: potency is read from the fitted curve at half-maximal effect. Put shortly:
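HepG2 cells (2,000/well) attached overnight at 37C, then took compound for 1 hr at 37C, 5% CO2. Mito-MPS dye was added for 30 min; fluorescence was read at 490/535 nm (monomers) and 540/590 nm (aggregates).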

A short description of experiment [5]: qHTS assay to test for compound auto fluorescence at 590 nm (red) in HepG2 cells (AID 720674). Put shortly:
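Rose Bengal sodium served as the red fluorophore standard. HepG2 monolayers (overnight attachment, MEM with 10% FBS) were exposed to test compounds for 1 hr at 37 C and read at Ex 540/Em 590 nm.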

Experiment [6] in a line: qHTS assay to test for compound auto fluorescence at 535 nm (green) in HepG2 cells (AID 720675).
A short description of experiment [7]: qHTS assay to test for compound auto fluorescence at 460 nm (blue) in HEK293 cells (AID 720678). Put shortly: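 Triamterene serves as the blue fluorophore standard. Compound signal at 405/460 nm is read in HEK293 wells (2,000 cells, 10% dialyzed FBS) after overnight treatment at 37C.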
A short description of experiment [8]: qHTS assay to test for compound auto fluorescence at 590 nm (red) in HEK293 cells (AID 720679). In short, it runs like this: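 We plated HEK293 cells in 10% dialyzed FBS medium, let them adhere for 4-5 hr, then added 23 nL compound. Overnight at 37C and 5% CO2 preceded fluorescence measurement at 540/590nm.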
Experiment [9] is described as follows: qHTS assay to test for compound auto fluorescence at 535 nm (green) in HEK293 cells (AID 720680).
A short description of experiment [10]: qHTS assay to test for compound auto fluorescence at 460 nm (blue) in HEK293 cell free culture (AID 720681). Put shortly: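 Test compounds were pinned into cell-free culture medium (DMEM with 10% FBS) and fluorescence was read directly at Ex/Em 405/460 nm. Signals were expressed as fluorescence equivalents of triamterene, with DMSO vehicle as control.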
Experiment [11] in a line: qHTS assay to test for compound auto fluorescence at 535 nm (green) in HEK293 cell free culture (AID 720682). Put shortly:
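Cell-free medium (DMEM, 10% FBS) receives compound or DMSO by pintool. Plate read directly at Ex 485/Em 535 nm. Signal converted to fluorescein equivalency.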

The nature of experiment [12]: qHTS assay to test for compound auto fluorescence at 590 nm (red) in HEK293 cell free culture (AID 720683). In short, it runs like this: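 Tox21 10K library compounds were pinned into cell-free DMEM with 10% FBS and fluorescence was read at excitation 540 nm. Activity is expressed as Rose Bengal sodium equivalency.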
Experiment [13] in a line: qHTS assay to test for compound auto fluorescence at 460 nm (blue) in HepG2 cell free culture (AID 720685). Put shortly:
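Cell-free plates of MEM plus 10% FBS received 23 nL compound or DMSO vehicle; blue-channel (405/460 nm) intensity scored against triamterene as reference fluorophore.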

A short description of experiment [14]: qHTS assay to test for compound auto fluorescence at 535 nm (green) in HepG2 cell free culture (AID 720686).
A short description of experiment [15]: qHTS assay to test for compound auto fluorescence at 460 nm (blue) in HepG2 cells (AID 720687). Put shortly: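 Cells (2,000/well in MEM with 10% FBS) attached overnight at 37 C, then were exposed to compound or DMSO for 1 hr at 37 C, 5% CO2. Fluorescence read at Ex/Em 405/460 nm, expressed as triamterene-equivalent signal.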
Experiment [16] can be described thus: qHTS assay to test for compound auto fluorescence at 590 nm (red) in HepG2 cell free culture (AID 720684). Put shortly: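 Ex 540 / Em 590 nm read of compound in cell-free MEM (10% FBS). Rose Bengal sodium reference.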
A short description of experiment [17]: qHTS assay for small molecule disruptors of the mitochondrial membrane potential - cell viability (AID 720634; calls by dose curve; also: nearly all actives have a fitted effect of over 20% in size; also: potency is read from the fitted curve at half-maximal effect). Put shortly: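 Cytotoxicity was measured by ATP quantitation in HepG2 wells that had first been treated with compound for 1 hr and stained with m-MPI dye; CellTiter-Glo incubation was 30 min at room temperature.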

SMILES strings stand for the structures. Several values for one entry are separate records, joined by “and”; a condition that tells them apart may be missing. Equal entries are not always repeated. Inconclusive results are not listed. Activity calls are given as the source filed them. Unless noted, calls follow the shape of the dose curve; as a rule, active = well fitted curve in the direction sought with a large enough effect in the repeat runs; inconclusive = weak or mixed curves; inactive = no such curve, though single readings can be large; an effect the other way counts as inactive or inconclusive.

Take `CC(C)(O)c1cnn2c(-c3ccc(F)c(-c4c(F)cccc4C#N)c3)cnc2n1`: the Potency entry in experiment [1], in experiment [2], in [3], in experiment [7], in experiment [10] and in experiment [13] was “inactive” in each case. Moreover, the Potency result in experiment [15] is “inactive”. Also, the Potency in experiment [4] is 19.3 µM (active). For the same compound, the outcome in experiment [5], in [6], in experiment [8], in [9], in experiment [11] and in [12] was inactive. In experiment [14], the compound was classed as inactive.

`C[C@]12Cc3nonc3C[C@@H]1CC[C@@H]1[C@@H]2CC[C@@]2(C)[C@H]1CC[C@]2(C)O`: the Potency result in [1], in experiment [7], in [10], in experiment [13] and in experiment [15] was “inactive” each time. For the same compound, the Potency in experiment [2] was 29.8 µM (active). Besides, the outcome in experiment [5], in experiment [6], in experiment [8], in experiment [9], in experiment [11] and in experiment [12] was inactive. For the same compound, the compound was called inactive in experiment [16] and in experiment [14].

On to `COc1ccc(N)cc1N`, for which the Potency result in experiment [1], in experiment [7], in experiment [10], in experiment [13] and in experiment [15] was “inactive” in each case. Further, the Potency in [2] is 22.4 µM (active) and 33 µM (active); in [17] it was 63.1 µM (active) and 29.4 µM (active); in [4], 1.78 µM (active) and 4.15 µM (active). The compound was called inactive in experiment [5], in experiment [6], in [8], in [9], in [11] and in experiment [12]. The call in experiment [16] and in experiment [14] was inactive.

`O=C(CCl)Nc1ccccc1`: the Potency entry in experiment [1], in experiment [17], in experiment [7], in experiment [10], in experiment [13] and in experiment [15] was “inactive” throughout. Further, the Potency in experiment [3] is 48.6 µM (active). For the same compound, the call in experiment [5], in [6], in experiment [8], in experiment [9], in experiment [11] and in experiment [12] was inactive. The outcome in [16] and in experiment [14] was inactive.

Consider `CCCN(CCC)c1c([N+](=O)[O-])cc(S(N)(=O)=O)cc1[N+](=O)[O-]`, for which the Potency entry in [1], in [7], in [10], in experiment [13] and in [15] was “inactive” throughout. For the same compound, the Potency in experiment [3] was 54.5 µM (active); in [17], 32.7 µM (active); in experiment [4], 3.67 µM (active). In addition, the outcome in [5], in [6], in experiment [8], in experiment [9], in [11] and in experiment [12] was inactive. The outcome in experiment [14] was inactive.

As for `CC(C)CC(C)Nc1ccc(Nc2ccccc2)cc1` (stereo not given), the Potency entry in experiment [1], in experiment [7], in [10] and in experiment [15] was “inactive” in each case. For the same compound, the Potency is 53.5 µM (active) in experiment [2], 23.9 µM (active) in [17] and 13.4 µM (active) in [4]. In addition, the result in [5], in experiment [6], in experiment [8], in experiment [9], in [11] and in experiment [12] was inactive. For the same compound, the compound was called inactive in [16] and in experiment [14].

Consider `Oc1ccc(C2(c3ccc(O)cc3)CCCCC2)cc1`, for which the Potency result in experiment [1], in experiment [3], in experiment [17], in experiment [7], in [10] and in [15] was “inactive” each time. Also, the Potency in experiment [4] is 16.3 µM (active). For the same compound, the call in experiment [5], in experiment [6], in [8], in [9], in [11] and in [12] was inactive. Also, the compound was classed as inactive in experiment [16] and in experiment [14].

For the origin of these results see PubChem BioAssay (Tox21).
